A selection: hits, their analogues and other compounds. The true share with any hit is near 6%.
DRD3 antagonist: qHTS of D3 Dopamine Receptor Antagonist: qHTS | 2.5% of 360,000 active | D3R cells, DiscoveRx beta-arrestin luminescence, antagonist mode; hits give low values | max response, negative = inhibition, % | AID 652054, 2013; in the data active = max response below about -50%; inconclusive = no clear call, values can overlap the other calls; note: % is set by controls: 0 for no effect and ±100 for the full control effect
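Cells plated overnight at 1500 cells/well, then exposed to library compounds with dopamine controls for 90 minutes at 37 degrees C. DiscoveRx reagent added for 30–60 minutes at room temperature; luminescence read, quantitative HTS format.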
D1 antagonist: Antagonist of Human D 1 Dopamine Receptor: qHTS; activity change, negative = inhibition, % at 10 µM; 3.2% of 360,000 active; HEK293 TREx D1 cells, calcium flux, dopamine EC80; hits give low values; AID 504652, 2011; in the data active = activity change below about -30%; note: % is set by controls: 0 for no effect and ±100 for the full control effect
Target sequence (P21728 whole entry, looked up): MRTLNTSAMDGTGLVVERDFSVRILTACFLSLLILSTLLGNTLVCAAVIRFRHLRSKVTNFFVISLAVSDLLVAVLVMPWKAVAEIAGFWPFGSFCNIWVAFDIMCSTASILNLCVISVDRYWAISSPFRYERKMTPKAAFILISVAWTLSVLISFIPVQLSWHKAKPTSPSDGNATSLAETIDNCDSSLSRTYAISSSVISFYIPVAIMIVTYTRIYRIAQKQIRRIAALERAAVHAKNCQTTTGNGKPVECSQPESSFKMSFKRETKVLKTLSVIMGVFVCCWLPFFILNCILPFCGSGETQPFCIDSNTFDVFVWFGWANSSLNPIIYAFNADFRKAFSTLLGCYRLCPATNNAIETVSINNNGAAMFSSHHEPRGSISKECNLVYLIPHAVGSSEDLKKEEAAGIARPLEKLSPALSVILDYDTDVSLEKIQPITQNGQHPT
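Tetracycline-induced HEK293 Trex D1 cells, force-coupled to calcium, dye-loaded; compounds added and read 180 s, then EC80 dopamine added and calcium flux tracked kinetically another 180 s.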
D1 PAM: Potentiators of Human D1 Dopamine Receptor: qHTS. D(1A) dopamine receptor (Homo sapiens), P21728. HEK293 TREx D1 cells, calcium flux, dopamine EC20 potentiation. potentiation, % at 10 µM. 0.036% of 360,000 active. AID 504651, 2011; in the data active = potentiation above about 30%; note: 0% is about no effect
D1 agonist: Allosteric Agonists of the Human D1 Dopamine Receptor: qHTS | HEK293 T-REx D1 cells, calcium flux, agonist mode | activation, % at 2 µM | 1% of 360,000 active | AID 504660, 2011; in the data active = activation above about 30%; note: 0% is about no effect
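Inducible HEK293 T-REx D1 cells, force-coupled to calcium signalling, were plated at 4000 cells/well with tetracycline and held overnight at 30 C. After no-wash calcium dye loading, compound-evoked calcium rise over 180 s flagged agonists.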
DRD3 agonist: qHTS of D3 Dopamine Receptor Agonist: qHTS | D(3) dopamine receptor (Homo sapiens), P35462 | D3R DiscoveRx beta-arrestin cells, luminescence, 90 min | max activation, % | 0.58% of 410,000 active | AID 652048, 2013; in the data active = max activation above about 30%; note: 0% is about no effect
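Cells at 1500/well, incubated overnight, then treated with pinned compounds (dopamine as control) for 90 min at 37 degrees C. DiscoveRx reagent added for 30 - 60 minutes at room temperature; luminescence read.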
The depositor's hits bear a star; u = inconclusive; x = not tested or not shown.

SMILES | DRD3 antagonist | D1 antagonist | D1 PAM | D1 agonist | DRD3 agonist
CC1CC(C)(C)N(C(=O)CN2CCN(C)CC2)c2ccccc21 (configuration not stated) | u | 4 | -2 | -1 | -25
CCC(=O)N1CCc2cc(Br)cc(S(=O)(=O)NCCc3ccc(C)cc3)c21 | x | -17 | -6 | 7 | -27
CCCCC1C(=O)N(c2ccccc2)N(c2ccc(O)cc2)C1=O (configuration not stated) | -74* | -6 | 0 | -2 | -9
Cc1ccccc1OCCSCc1nc2ccccc2[nH]1 | -20 | -30* | -9 | 8 | -3
CC1=C([N+](=O)[O-])C(c2cccc(Br)c2)C2=C(N1)c1ccccc1C2=O (configuration not stated) | -94* | -6 | -3 | 0 | 2
Cc1ccc(S(=O)(=O)NC(=O)C2(C)CCN2C(=O)CC2CCCC2)cc1 (configuration not stated) | -4 | x | x | x | 2
Nc1c(C(=O)c2ccc3c(c2)OCO3)sc(Nc2ccccc2F)c1S(=O)(=O)c1ccccc1 | x | 4 | -1 | 21 | -18
O=C(NCCCN1CCN(c2ccccc2F)CC1)C1CCC(=O)N1C1CCCC1 (configuration not stated) | -87* | -7 | -7 | -2 | 1
C/C(=N\NC(=O)C1CC1c1ccccc1)c1cccc([N+](=O)[O-])c1 (configuration not stated) | -11 | 2 | -5 | 1 | -5
COC(=O)c1ccsc1NC(=O)CS(=O)(=O)c1ccccc1 | -102* | 7 | 2 | 1 | -15
COc1ccc(S(=O)(=O)N(CCCN2CCOCC2)Cc2cccc(OC)c2OC)cc1 | -76* | 0 | -1 | 1 | -12
Cc1cccc(NC(=O)C(C)N2C(=O)c3ccccc3S2(=O)=O)n1 (configuration not stated) | -30 | 2 | 1 | 2 | -3
CC(C)Sc1oc(-c2ccco2)nc1S(=O)(=O)c1ccccc1 | 7 | -48* | 6 | 1 | 12
CCOC(=O)c1ccc(-c2ccc(/C=C(\C#N)C(=O)Nc3c(C)cccc3Cl)o2)cc1 | x | 4 | 2 | 4 | 10
CCN(CC)S(=O)(=O)c1ccc(NC(=O)Nc2cccc(C(F)(F)F)c2)cc1 | u | -32* | -1 | 16 | -10
O=C(CN1CCN(S(=O)(=O)c2ccc(Br)cc2)CC1)Nc1ccc(F)cc1F | -51* | -21 | -7 | 1 | -1
CCc1nc2c(OCc3cc(Cl)cc(Cl)c3)cccn2c1N(C)C(=O)CC(C)C | -66* | x | x | x | -16
Clc1ccc2nc3c4ccccc4cnn3c2c1 | -6 | -5 | -9 | 1 | -7
OC(CSc1ccccc1)CN1CCN(c2ccccc2)CC1 (configuration not stated) | u | x | x | x | -2
CSCCC(NC(=O)c1ccc(Cl)cc1)C(=O)OCC(=O)c1ccc[nH]1 (configuration not stated) | 0 | -35* | -4 | 1 | 0
COc1ccc(N2CC(NC(=O)c3ccc(S(=O)(=O)N4CCOCC4)cc3)CC2=O)cc1OC (configuration not stated) | x | x | 6 | -2 | 1
CCOc1ccc(N/C(C)=C\C(=O)c2ccc3c(c2)OCCO3)cc1 | 8 | -2 | -6 | 6 | 2
CCN1CCN(C(c2ccccc2)c2nnnn2Cc2ccc(OC)cc2)CC1 (configuration not stated) | -14 | -11 | -2 | 5 | -9
COc1ccccc1-c1nnc(NC(=O)C(C)C)s1 | -75* | 0 | -3 | 5 | -2
COC(=O)Cn1c2ccccc2c2nc3ccccc3nc21 | 19 | -37* | -2 | 4 | 3
SMILES | DRD3 antagonist | D1 antagonist | D1 PAM | D1 agonist | DRD3 agonist
Cc1ccc(N(C(C)C(=O)N2CCCC2)S(C)(=O)=O)cc1 (configuration not stated) | 20 | -32* | 4 | 1 | -2
COc1cccc(Nc2cc(C)nc3ccccc23)c1 | -56* | -19 | -8 | 7 | -2
CCN(C(=O)C1CCC(CNS(=O)(=O)c2cccc3nsnc23)CC1)c1ccc(C)c(C)c1 (configuration not stated) | x | -13 | -3 | 8 | -2
CC(C)CC(=O)NC(=S)Nc1ccc(NC(=O)c2ccco2)cc1 | 14 | -36* | -3 | 11 | 7
CC(NC(=S)Nc1cccc(C(F)(F)F)c1)C(C)(C)C (configuration not stated) | -9 | -35* | -9 | 18 | -2
COc1ccc(OC)c(C=C2CCc3ccccc3C2=O)c1 | 10 | x | x | x | 0
Cc1ccc(N2CCN(c3ncnc4onc(-c5ccc(F)cc5)c34)CC2)c(C)c1 | x | -1 | -5 | 0 | 5
O=C(Nc1ccc([N+](=O)[O-])cc1)c1ccc(S(=O)(=O)N2CCCC2)cc1 | -21 | -11 | -3 | 11 | -13
CCOC(=O)c1ccc(OCCN2C[C@H](O)[C@@H](O)[C@H](O)[C@H]2CO)cc1 | x | x | x | x | -6
COc1ccc(NC(=O)c2ccc3c(SCC(=O)O)c4c(nc3c2)CCC4)c(OC)c1 | x | -35* | 1 | 2 | -1
COc1ccc(-c2cc3ccccc3nc2N)cc1OC | 12 | -38* | -5 | 12 | 4
COc1ccc(CCC(=O)NCc2nc3cccnc3n2Cc2cccc(OC)c2)cc1 | x | 11 | -2 | 0 | -6
CCOC(=O)N1CCC(NCCNC(=O)c2ccc(Cl)cc2)CC1 | -74* | -1 | -1 | 1 | -14
O=c1[nH]c(SCc2nc3c(cnn3-c3ccccc3)c(=O)[nH]2)nc2ccccc12 | 33 | -9 | 5 | 3 | 4
CCN1CCN(CCCNC(=O)c2cc3cc4ccc(OC)cc4nc3o2)CC1 | -28 | -5 | -8 | 0 | 3
Cc1ccc(NC(=O)Cn2c(=O)n(CCC(C)C)c(=O)c3cccnc32)cc1C | x | 16 | -6 | 0 | -6
O=C(O)c1cccc(S(=O)(=O)N2CCC(n3nnc4cc(C(F)(F)F)ccc43)CC2)c1 | -76* | 7 | -4 | 1 | -14
CCOC(=O)CC(=O)CSc1nc2c(c(-c3cccs3)c1C#N)CCC2 | -1 | 1 | 4 | 6 | -1
CCN1CCN(c2ccc(S(=O)(=O)N3CCOCC3)cc2NC(=O)c2cc(Cl)nc3ccccc23)CC1 | 11 | -33* | -4 | 4 | 3
Fc1ccc(-n2cc(-c3ccccc3)c3c(NC4CCCCC4)ncnc32)cc1 | x | 21 | 1 | 0 | -4
CC(C)c1ccc(Nc2nc3c(S(=O)(=O)c4ccc(Br)cc4)nnn3c3ccsc23)cc1 | x | 4 | 0 | 2 | -4
CCOc1ccc(CNC(=O)C2=Cc3cc(Br)ccc3OC2)cc1OC | x | -38* | -3 | 7 | 6
Cc1cc(C)n(CC(=O)N/N=C/c2cc([N+](=O)[O-])ccc2O)n1 | -56* | 6 | -2 | 2 | -13
Cc1cccc(OCc2nn[nH]n2)c1C | -12 | 8 | -3 | 3 | 68*
O=C(/C=C/c1ccc(Cl)cc1Cl)Nc1cccc(S(=O)(=O)NC2=NCCC2)c1 | -2 | -31* | -8 | 8 | -1
Cc1nn2c(N3CCN(C)CC3)c3c(nc2c1-c1ccccc1)CCCC3 | -50* | 14 | 1 | 1 | -12
Cc1cc2c(s1)c1cnn(Cc3cccc(Cl)c3F)c(=O)c1n2C | x | 11 | 6 | 1 | x
